Assay outcomes deposited in PubChem BioAssay by several laboratories.
B2AR ag = activates human beta-2 adrenergic receptor causing internalization | P07550 | Am2.2-beta2AR cells, FAP receptor internalization, flow cytometry | response, % (no concentration beside the values) | 340,000 compounds, 0.43% hits;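 active means response above a set limit, near 3 SD of response in nonfluorescent compounds, cut at about 42% in these data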
dFosB act-1 = activators of mouse delta FosB homodimer | P13346 | activation, % at 25 µM | 340,000 compounds, 0.99% hits | purified delta FosB, TAMRA-CDK5 oligo fluorescence polarization; percent of positive-control signal above neutral wells;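 active means mean activation above about 17%, with every replicate also reaching it, limit read from the data, passing the limit was not always enough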
Target sequence (P13346 whole entry, looked up): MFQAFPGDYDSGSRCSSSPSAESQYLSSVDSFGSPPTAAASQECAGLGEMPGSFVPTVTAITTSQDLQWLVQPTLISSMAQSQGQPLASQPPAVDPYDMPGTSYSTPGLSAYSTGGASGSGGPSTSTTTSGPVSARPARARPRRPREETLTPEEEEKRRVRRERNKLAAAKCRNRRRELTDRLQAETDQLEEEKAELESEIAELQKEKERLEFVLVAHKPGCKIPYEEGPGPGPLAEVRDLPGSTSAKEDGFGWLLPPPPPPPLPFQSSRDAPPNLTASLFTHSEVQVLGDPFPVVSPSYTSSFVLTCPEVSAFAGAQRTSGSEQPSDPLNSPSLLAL
DYRK1A inh = inhibitors of rat Dyrk1A kinase; inhibition, % at 12.5 µM; 310,000 compounds, 0.43% hits; ADP-Glo luminescence, NFATc1 peptide; Q63470; in the data active means inhibition above about 50%;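 further: plate controls were vehicle with enzyme for no effect and no enzyme for full effect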
A1 inh = inhibitors of the anti-apoptotic protein A1, read as caspase activation | 330,000 compounds, 0.066% hits | caspase activation, % (test concentration not listed) | MEF A1-2A-BIM cells, Caspase-Glo 3/7 luminescence, 3 h; percent of clofoctol response, vehicle zero;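 active means over half of replicate activation scores above 10%, or exactly half above 10 with the replicate mean above 10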
dFosB act-2 = delta FosB (mouse) homodimer activation; shares compounds with dFosB act-1; purified delta FosB, TAMRA-CDK5 oligo fluorescence polarization; normalised: neutral wells 0, positive control 100; activation, % at 24.9 µM; 2,400 tested, under 10 active; AID 588690;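 active means highest replicate activation at or above 34% and every replicate reaching that threshold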;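 further: higher polarization means more probe DNA bound by delta FosB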
Active calls of the source: *; . = not tested or not shown. Shown are actives, neighbours in structure and some others; about 1.6% of the full set was active somewhere.

SMILES	B2AR ag	dFosB act-1	DYRK1A inh	A1 inh	dFosB act-2
O=c1[nH]cnc2cc(-c3ccc(Br)cc3)sc12	-25.9	44.9*	8.0	-5.8	6.5
COc1cccc(Nc2ncnc3sccc23)c1	-7.4	2.4	7.8	-0.6	.
CCc1nnc(NC(=O)C2CCCCN2S(=O)(=O)c2ccccc2)s1 (stereo not drawn)	7.0	-5.2	-1.5	0.2	.
COc1ccc2nc(N(CCN(C)C)C(=O)c3ccc(C(=O)c4ccccc4)cc3)sc2c1	-0.8	31.0*	-0.3	-1.0	-0.2
CC(CCc1ccc(O)cc1)NC(c1ccccc1)c1ccc(Cl)cc1 (stereo not drawn)	8.0	-7.0	4.3	2.0	.
N=c1c(C(=O)NCc2ccccc2)cc2c(=O)n3ccccc3nc2n1Cc1ccco1	12.0	-13.0	0.4	1.3	.
CCCCn1c(SCC(=O)NCc2ccco2)nc2ccccc2c1=O	-3.8	18.0*	2.5	0.1	4.9
CCOc1ccc(Br)cc1C(=O)Nc1ccc(C(=O)NCC(C)C)cc1	-4.8	73.8*	8.5	0.7	2.4
Cc1ccccc1NC(=O)CSc1nc2scc(C)c2c(=O)[nH]1	4.6	27.5*	-0.4	-0.2	3.0
COc1ccc(/C=C2\SC(=O)N(CC(=O)Nc3ccccc3O)C2=O)cc1OC	8.5	2.9	-2.4	1.3	.
COc1ncnc2c1oc1nc(C(C)C)c3c(c12)CC(C)(C)OC3	-20.8	-5.7	-3.0	-0.1	.
CCOc1ncccc1C(=O)OCc1c(F)cccc1Cl	2.0	-7.5	4.4	-1.3	.
O=C(Nc1ccc(S(=O)(=O)NC2=NCCCCC2)cc1)c1ccc(Cl)c([N+](=O)[O-])c1	10.6	-9.0	-3.7	-0.7	.
Cc1cc(C(=O)N/N=C/c2ccc(-c3ccc([N+](=O)[O-])cc3Cl)o2)n[nH]1	20.0	-2.0	.	-0.9	.
CCOc1ccc(NC(=O)Cn2nnc(-c3ccccc3F)n2)cc1	-7.8	-9.1	-7.1	-0.7	.
COc1ccc(CNC(=O)Cn2ncn3c(cc4ccccc43)c2=O)cc1	-11.9	73.3*	5.9	-0.5	0.7
CC1(C)C(=O)Nc2ccccc2N1C(=O)COc1ccccc1C#N	-1.2	-8.0	.	-0.4	.
NC(=O)NC(=O)C(Nc1ccc(N2CCCCC2)cc1)c1ccccc1 (stereo not drawn)	16.6	-0.7	14.0	0.2	.
NC1=NC[C@@H](Cc2ccc(O)cc2)N1CCc1cccc(F)c1	-6.9	-10.0	18.0	0.7	.
CN(C)CCN(C(=O)c1cccs1)c1nc2cc3c(cc2s1)OCCO3	-10.5	14.8	-3.3	0.5	.
COCCNC(=O)C(C(=O)c1ccc(F)cc1)n1cc(C)ccc1=O (stereo not drawn)	-4.5	-0.9	-6.8	-0.6	.
O=C(N/N=C/c1ccnc2ccccc12)c1ccccc1O	6.0	-9.4	9.1	-0.9	.
CCCCn1c(N)c(N(CC(C)C)C(=O)c2cccc(S(=O)(=O)N3CCCCCC3)c2)c(=O)[nH]c1=O	-4.8	38.6*	9.7	-0.6	-4.7
COc1cc2c(cc1OC)-c1cc3ccc4c(c3c[n+]1CC2)OCO4	-95.2	37.6*	15.7	-0.5	-21.7
Cc1c(/C=N/n2cnnc2)c2ccccc2n1CCOc1ccc(Cl)cc1	19.1	5.5	2.5	-0.7	.
SMILES	B2AR ag	dFosB act-1	DYRK1A inh	A1 inh	dFosB act-2
COc1ccc(Cn2c(=N)c(C(=O)NC3CCCCC3)cc3c(=O)n4ccccc4nc32)cc1	-3.4	33.9*	.	0.8	5.4
O=C(Nc1cccc(O)c1)c1cc(-c2ccc3c(c2)OCO3)on1	1.3	32.5*	-0.5	-7.3	-0.4
COc1ccc(CC(=O)Nc2nnc(-c3cccc([N+](=O)[O-])c3)s2)cc1	9.3	22.3*	2.5	0.4	0.6
N#Cc1ccccc1OCC(=O)OCC(=O)c1ccc[nH]1	-3.2	5.5	2.1	0.2	.
Nn1c(SCC(=O)NNC(=O)c2ccccc2)nnc1-c1ccccc1F	-0.3	1.0	3.0	0.0	.
NC(=O)C1CCN(C(=O)c2ccc3c(=O)n(Cc4ccco4)c(SCC(=O)c4ccccc4)nc3c2)CC1	1.6	36.2*	-4.5	-0.2	1.8
O=C1Nc2c(Br)cc(Br)c3cccc1c23	4.8	89.6*	8.6	-0.1	2.6
